In the library only some 2.4% were active in any assay of this set; here they are far more common.
TDP1 inh = qHTS Assay for Inhibitors of Tyrosyl-DNA Phosphodiesterase (TDP1); Potency, µM (series often up to 130 µM), actives largely listed as inhibitors; 0.28% of 350,000 active; recombinant TDP1, AlphaScreen DNA substrate cleavage; Tyrosyl-DNA phosphodiesterase 1 (Homo sapiens), Q9NUW8; note: nearly all actives have a fitted effect of over 40% in size
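E. coli-derived human Tdp1, 1 nM final. Cpd preinc 15 min RT; substrate 15 nM final, 5 min RT; AS bead mix 10 ug/ml final, 10 min RT. Signal loss = tyrosine-FITC cleavage. No-enzyme wells = max signal.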
POLB inh = qHTS Assay for Inhibitors of DNA Polymerase Beta; P06746; Potency, µM (top dose mostly 114 µM), actives largely listed as inhibitors; 1.3% of 340,000 active; Pol beta primer extension/strand displacement, fluorescence kinetic
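Human Pol beta at 10 nM; strand-displacement substrate 50 nM final. Compound exposure 15 min at room temperature before start, reaction 10 min at room temperature.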
FEN1 inh = qHTS Assay for the Inhibitors of Human Flap endonuclease 1 (FEN1) | P39748 | Recombinant FEN1 flap cleavage, fluorescence, 15 min | Potency, µM (top dose mostly 114 µM), most hits filed as inhibitors | 0.35% of 390,000 active | AID 588795, 2011; note: nearly all actives have a fitted effect of over 65% in size
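Quantitative HTS format: each compound was titrated, incubated with 10 nM nuclease for 15 min at room temperature, then challenged with flap substrate at 50 nM final. Signal change over 15 min gave concentration–effect curves.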
POLI inh = qHTS for Inhibitors of Polymerase Iota; DNA polymerase iota (Homo sapiens), Q9UNA4; Pol iota fluorescent replication assay, 10 min; Potency, µM (titrated, usually from 115 µM), hits mostly inhibitors; 1% of 390,000 active
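Pol iota at 10 nM preincubated 15 min with compounds at room temperature; reaction started with fluorescent substrate, 50 nM final. Fluorescence read kinetically at 0 and 10 min; buffer-only wells as negative control.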
POLH inh = qHTS for Inhibitors of Polymerase Eta | AID 588591, 2011 | DNA polymerase eta (Homo sapiens), Q9Y253 | recombinant Pol eta, fluorescent DNA replication assay | Potency, µM (highest dose often 114 µM), most hits filed as inhibitors | 1.2% of 390,000 active
Target sequence (Q9Y253 whole entry, looked up): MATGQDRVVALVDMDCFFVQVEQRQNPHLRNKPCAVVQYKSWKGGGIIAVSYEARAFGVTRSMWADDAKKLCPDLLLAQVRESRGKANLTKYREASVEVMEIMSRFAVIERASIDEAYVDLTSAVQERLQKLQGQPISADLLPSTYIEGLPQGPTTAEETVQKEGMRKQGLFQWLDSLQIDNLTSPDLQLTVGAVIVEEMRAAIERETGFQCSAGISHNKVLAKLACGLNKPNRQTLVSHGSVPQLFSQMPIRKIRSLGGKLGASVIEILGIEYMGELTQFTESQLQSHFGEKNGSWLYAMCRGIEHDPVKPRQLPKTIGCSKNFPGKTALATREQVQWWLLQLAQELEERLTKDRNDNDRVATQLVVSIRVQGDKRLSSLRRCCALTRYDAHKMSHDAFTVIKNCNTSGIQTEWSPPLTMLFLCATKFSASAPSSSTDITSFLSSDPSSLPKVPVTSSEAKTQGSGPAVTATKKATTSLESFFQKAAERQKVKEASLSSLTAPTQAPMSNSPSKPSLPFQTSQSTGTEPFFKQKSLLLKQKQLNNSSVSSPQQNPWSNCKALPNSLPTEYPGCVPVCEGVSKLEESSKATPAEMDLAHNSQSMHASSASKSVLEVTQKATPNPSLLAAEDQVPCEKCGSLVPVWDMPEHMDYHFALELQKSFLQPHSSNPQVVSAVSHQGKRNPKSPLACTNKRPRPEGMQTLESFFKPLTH
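Pol eta (10 nM) was preincubated with compounds for 15 min at room temperature, after which fluorescent replication substrate (50 nM final) was added to start the reaction. Fluorescence was read kinetically at 0 and 10 min.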
Pol kappa inh = qHTS for Inhibitors of Polymerase Kappa | AID 588579, 2011 | 0.53% of 400,000 active | Potency, µM (highest dose often 107 µM), hits mostly inhibitors | purified Pol kappa, fluorescent DNA synthesis assay, 10 min
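First, compounds were pin-transferred onto 10 nM Pol kappa. After 15 min at room temperature, substrate was added to 50 nM final. Fluorescence was then measured kinetically at 0 and 10 min.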
Large screens that a line does not name were inactive. Calls come from the whole dose curve; as a rule, active = well fitted curve in the direction sought with a large enough effect; inconclusive = small, poorly fitted or top-dose-only effect, or another doubt; inactive = no such curve, though single readings can be large; an effect the other way counts as inactive or inconclusive.

CC(C)(C)n1ncc2c(=O)n(Cc3ccc(Cl)cc3F)cnc21	none (no result: TDP1 inh, POLB inh, POLH inh)
COc1ccc(S(=O)(=O)NCCCO)cc1-c1nnc2c3ccccc3c(C)nn12	none
CCCCC(=O)OCc1cc(=O)n2nc(C3CC3)sc2n1	none
COc1ccc(/C=N/Nc2ncnc3c2[nH]c2ccc(C)cc23)c(OC)c1OC	FEN1 inh inconclusive, POLH inh 25µM (no result: TDP1 inh)
CC(Oc1ccc(C#N)cc1)C(=O)Nc1ccc(-n2cnnn2)cc1 (stereo unspecified)	none (no result: POLB inh)
Oc1cc(NCCc2cccnc2)cc2cccnc12	POLI inh 35µM (no result: POLB inh)
O=c1cc(CSc2nnc(-c3cccs3)n2Cc2ccccc2)nc2sc3ccccc3n12	POLB inh 10µM, POLI inh 13µM, POLH inh inconclusive, Pol kappa inh 79µM
COc1ccc(-c2nc3n(n2)C(c2ccc(OC)c(OC)c2)C(C(=O)Nc2cccnc2)=C(C)N3)cc1 (stereo unspecified)	POLH inh 50µM
CCOC(=O)c1cnc2nc(NCc3cccc(Br)c3)[nH]n2c1=O	none
O=C(NN=C1CCN(Cc2ccccc2)CC1)c1cc2ccccc2cc1O	POLI inh 79.4µM, POLH inh inconclusive, Pol kappa inh inconclusive
COc1cc(OC)cc(C(=O)O/N=C(\N)c2ccccn2)c1	none (no result: TDP1 inh)
C[C@@H](O)CCC[C@H](O)/C=C/[C@@H]1[C@@H](C/C=C\CCCC(=O)O)[C@@H](O)C[C@H]1O	none (no result: POLB inh, FEN1 inh, POLI inh, POLH inh, Pol kappa inh)
CCOc1ccc(C(=O)Nc2c(C)nc(Nc3ccccc3)nc2Nc2ccccc2)cc1OCC	FEN1 inh inconclusive, POLI inh 71µM
COc1cc(/C=C2/C(=O)N(c3ccc(C(=O)O)cc3)N=C2C)cc(OC)c1O	FEN1 inh inconclusive, POLI inh 1.58µM, POLH inh inconclusive (no result: TDP1 inh)
COc1ccc(Nc2nc3c(S(=O)(=O)c4ccc(Br)cc4)nnn3c3ccsc23)c(OC)c1	none
CCOc1cccc(C(=O)N(Cc2ccc(N(C)C)cc2)CC2CCCO2)c1 (stereo unspecified)	none
CS(=O)(=O)Nc1cccc(-c2nc(N3CCOCC3)c3ccccc3n2)c1	none (no result: POLB inh, FEN1 inh, POLI inh, POLH inh)
COc1cccc2c1C1COC3C4CC(C(=O)O)C(C(C2)N13)N4C (stereo unspecified)	none (no result: TDP1 inh, POLB inh)
O=C(N/N=C/C=C/c1ccco1)c1ccncc1	POLI inh 16µM, Pol kappa inh 79µM
Cc1c(Cl)c([N+](=O)[O-])nn1CC(=O)NC1CCCCC1	none
COc1cc(/C=C(\C#N)C(=O)N2CCc3ccccc32)ccc1O	none
O=C(O)C1CCN(C(=O)CCc2ccccc2)CC1	POLB inh 50µM
CCOC(=O)c1c(C)n(-c2ccc(C)cc2)c2c(C(C(C)=O)C(=O)O)c(Br)c(O)c(O)c12 (stereo unspecified)	none
N#C/C(=C\c1ccc(O)c(O)c1)C(=O)N1CCc2ccccc21	FEN1 inh inconclusive, POLI inh inconclusive, POLH inh 40µM (no result: TDP1 inh, POLB inh)
N#C/C(=C\c1ccc(O)c(O)c1)C(=O)NCCc1ccccc1	FEN1 inh inconclusive, POLI inh inconclusive, POLH inh 8.9µM, Pol kappa inh inconclusive
CC(=O)N1C(=O)c2cccc3cccc(c23)C(=O)N1C(C)=O	none
Cc1cc(Br)ccc1OCC(=O)NNC(=O)C(=O)Nc1ccccc1	POLB inh 28µM, POLI inh inconclusive
C=Cc1c(C)/c2[n-]/c1=C\c1[n-]c(c(CC)c1C)/C=c1\[n-]c3c(c1C)C(=O)C(C(=O)[O-])C=3c1[n-]c(c(C)c1CCC(=O)[O-])\C=2.[Cu].[Na+].[Na+] (stereo unspecified)	TDP1 inh inconclusive, Pol kappa inh 0.89µM (no result: POLB inh, FEN1 inh, POLI inh, POLH inh)
CCOC(=O)c1cnc2nc(NCc3ccc(OC)c(OC)c3)[nH]n2c1=O	POLB inh 35.5µM, POLI inh inconclusive, POLH inh 20µM
CCOC(=O)NC(=O)/C(C#N)=N\Nc1cccc(Cl)c1	Pol kappa inh inconclusive
O=C(c1cccc(S(=O)(=O)NCc2ccccc2)c1)N1CCN(c2ccccc2Cl)CC1	POLI inh 89µM (no result: TDP1 inh, POLB inh)
COc1cc(/C=C2\SC(=O)N(Cc3ccc(Cl)cc3)C2=O)cc([N+](=O)[O-])c1O	FEN1 inh inconclusive, POLI inh inconclusive, POLH inh 79.4µM
COc1ccc2[nH]c(=O)c(CN(C3CCCCC3)C(c3nnnn3Cc3ccco3)C(C)C)cc2c1 (stereo unspecified)	POLB inh 35µM, POLI inh 16µM, POLH inh 18µM, Pol kappa inh inconclusive
CCN1C(=NCc2cccc(C(F)(F)F)c2)N[C@@H](c2cccc(C(F)(F)F)c2)C(C(=O)OC)=C1C	none (no result: TDP1 inh, POLB inh, POLH inh)
COc1ccc(-c2nn(-c3ccccc3)cc2C2CC(c3cccs3)=NN2C(=O)CCCC(=O)O)cc1 (stereo unspecified)	none
O=C(O)c1cc(C(=O)O)cc(-c2ccc(/C=c3/sc4nc5ccccc5n4c3=O)o2)c1	POLB inh 4.47µM, FEN1 inh 35.5µM, POLI inh 10µM, POLH inh 3.55µM, Pol kappa inh 17.8µM (no result: TDP1 inh)
O=S(=O)(Cc1cc(NCc2ccccc2)nc(-c2ccncc2)n1)c1ccccc1	POLB inh 79µM
CCOc1ccccc1CNC(=O)c1cn(-c2ccc(OC)cc2)c(=O)c2ccccc12	POLB inh inconclusive
COc1ccc(C(=O)NCC(C)(c2ccccc2)c2ccccc2)cc1S(=O)(=O)N1CCOCC1	none (no result: TDP1 inh, POLB inh)
COc1cc(NC(=O)NCCn2nnc3cc(S(=O)(=O)N(C)C)ccc32)cc(OC)c1	none
Cc1ccc(C(=O)c2cn(Cc3ccc(F)cc3)c3nc(C)ccc3c2=O)cc1	POLI inh 79µM
N#Cc1c(-c2cccc(Br)c2)cc(-c2ccco2)[nH]c1=O	POLB inh 18µM, POLI inh inconclusive, POLH inh 50µM
Cc1cc(C)c2c(N)c(C(=O)Nc3nccs3)sc2n1	TDP1 inh inconclusive, POLB inh 40µM, POLH inh inconclusive
CC(C)(C)n1ncc2c(=O)n(Cc3c(F)ccc(Cl)c3Cl)cnc21	none (no result: TDP1 inh, POLB inh, POLH inh)
CCOc1cc(/C=N/N=C2/NC(=O)C(CC(=O)O)S2)ccc1OCc1ccccc1Cl (stereo unspecified)	POLB inh 28µM, POLH inh inconclusive
CC12C=C(/C=C/C=C/c3ccccc3)C(C)(C1)C(/C=C/c1ccccc1)CC2=O (stereo unspecified)	none (no result: POLB inh, FEN1 inh, POLI inh, POLH inh, Pol kappa inh)
O=C1c2ccc(O)c(O)c2C(=O)c2c(O)ccc(O)c21	Pol kappa inh 2.8µM (no result: TDP1 inh, POLB inh, FEN1 inh, POLI inh, POLH inh)
O=C(Cc1ccccc1)NC(CSSCC(NC(=O)Cc1ccccc1)C(=O)O)C(=O)O (stereo unspecified)	POLI inh inconclusive (no result: TDP1 inh, POLB inh)
Cc1ccc(N(CC(=O)N2CC(=O)Nc3ccccc32)S(=O)(=O)c2ccc3c(c2)OCCO3)cc1	POLI inh 79µM
COc1cc2c(C(=O)N3CCN(c4cccc(C(F)(F)F)c4)CC3)cn(CC(C)C)c(=O)c2cc1OC	POLI inh 89µM

Screening data deposited in PubChem by National Center for Advancing Translational Sciences (NCATS).
